LYPLA1 counter: blocks human lysophospholipase 1, a PME1 counter-screen; 0.16% of 320,000 active; inhibition, % at 5.9 µM; recombinant LYPLA1, FP-Rh probe fluorescence polarization; AID 2174; O75608;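 active means inhibition above the mean of all tested compounds plus 3 SD, set per campaign, cut at about 14% in these data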;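 further: inhibitors block serine hydrolase probe labeling of LYPLA1 so polarization falls; 0% = enzyme with DMSO and 100% = wells lacking LYPLA1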
LYPLA2 inh: LYPLA2 (human) inhibition in PME1 counter-screen; inhibition, % at 5.9 µM; 0.38% of 320,000 active; AID 2177; recombinant LYPLA2, FP-Rh probe fluorescence polarization;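 active means inhibition above the screen-wide mean plus 3 SD, limit set per campaign, cut at about 26% in these data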;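 further: 0% = LYPLA2 with DMSO and 100% = wells lacking LYPLA2 enzyme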
Fam108B counter: blocks mouse Fam108B hydrolase in RBBP9 counter-screen | AID 1947 | 0.33% of 300,000 active | recombinant Fam108B, FP-Rh probe fluorescence polarization | inhibition, % at 9.51 µM;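 active means inhibition above the screen mean inhibition plus 3 SD, computed separately per campaign, cut at about 18% in these data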;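 further: inhibitors lower polarization as less probe binds the enzyme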
PP5 inh: inhibitors of human protein phosphatase 5 (PP5); P53041; 0.18% of 320,000 active; purified PP5c, OMFP substrate fluorescence; inhibition, % at 6.7 µM;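 active means inhibition above the campaign's mean inhibition across all tested compounds plus 3 SD, cut at about 9.5% in these data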;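 further: 0% = DMSO only and 100% = 100 µM cantharidin control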
PME-1 primary: blocks human protein phosphatase methylesterase 1; recombinant PME-1, FP-Rh probe fluorescence polarization; 0.53% of 320,000 active; inhibition, % at 5.9 µM;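 active means inhibition above the campaign mean of all compounds plus 3 SD, cut at about 26% in these data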;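 further: competitive labeling of PME-1 active site by serine hydrolase directed probe; 0% = PME-1 with DMSO and 100% = wells lacking PME-1 enzyme; inhibitors block probe labeling so polarization falls and inhibition rises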
Target sequence (Q9Y570 whole entry, looked up): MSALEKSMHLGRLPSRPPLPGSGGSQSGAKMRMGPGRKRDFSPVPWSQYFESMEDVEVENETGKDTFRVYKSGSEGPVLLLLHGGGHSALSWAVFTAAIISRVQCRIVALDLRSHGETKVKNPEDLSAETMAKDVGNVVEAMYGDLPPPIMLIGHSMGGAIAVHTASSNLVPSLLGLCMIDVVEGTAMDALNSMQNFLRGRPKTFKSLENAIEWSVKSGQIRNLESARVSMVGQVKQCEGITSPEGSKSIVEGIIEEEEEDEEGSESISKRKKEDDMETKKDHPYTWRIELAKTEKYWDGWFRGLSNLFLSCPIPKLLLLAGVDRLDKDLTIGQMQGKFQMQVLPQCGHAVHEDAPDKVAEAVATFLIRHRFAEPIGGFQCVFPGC
PP1 counter: PP1-alpha (human) inhibition in PP5 counter-screen | purified PP1alpha, OMFP fluorescence | inhibition, % at 6.7 µM | 0.9% of 320,000 active;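 active means inhibition above the mean inhibition of all tested compounds plus 3 SD, computed separately for each screening campaign, cut at about 15% in these data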
PP1 confirm: human PP1 phosphatase inhibition, confirmation. inhibition, % at 6.7 µM. 52% of 1,900 active. purified PP1alpha, OMFP substrate fluorescence. shares compounds with PP1 counter;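 active means mean PP1 inhibition above a set limit taken from the earlier primary screen, cut at about 15% in these data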
PP5 inh counter: PP5 phosphatase inhibition, counter-screen for PP1 inhibitors | inhibition, % at 6.7 µM | shares compounds with PP1 counter | 4% of 1,900 active | purified PP5c, OMFP fluorescence;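 active means mean PP5 inhibition over triplicate wells above about 9.5% taken from the earlier PP1 screen, limit read from the data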
An asterisk follows results filed as active; . = no result given. This is a sample that favours compounds with a hit; in the whole collection about 1.8% have one here.

SMILES | LYPLA1 counter | LYPLA2 inh | Fam108B counter | PP5 inh | PME-1 primary | PP1 counter | PP1 confirm | PP5 inh counter
Cc1nn(-c2ccccc2)c2nc(C(Cl)(Cl)Cl)[nH]c(=O)c12 | -2.8 | -1.7 | -4.6 | -3.0 | -6.0 | -2.1 | . | .
CCN(c1ccccc1)S(=O)(=O)c1ccc(C(=O)Nc2nnc(-c3ccco3)o2)cc1 | -4.4 | -3.8 | 0.1 | 5.6 | -7.6 | 19.4* | 22.8* | 2.1
CCOC(=O)[C@@H]1[C@H]2COc3ccc(Br)cc3[C@@H]2N2C(=O)N(c3ccc(C(F)(F)F)cc3)C(=O)[C@@]12C | -6.1 | -5.1 | 4.0 | 7.0 | -7.3 | 6.0 | . | .
O=C(Nc1nccs1)c1ccc(-c2ccc([N+](=O)[O-])cc2)o1 | -12.0 | -16.4 | -14.3 | -0.5 | -16.9 | 18.3* | 23.1* | -0.9
CCN(CC)c1ccc(NC(=O)c2ccc3c(c2)OCO3)c(C)c1 | -1.0 | 1.0 | 2.9 | 0.8 | -0.9 | 1.0 | . | .
Cc1ccc(F)cc1NC(=O)C1C2CCC(O2)C1C(=O)O (stereo unspecified) | 4.7 | 11.3 | 9.2 | 63.5* | -2.1 | 55.2* | 20.4* | 25.9*
COc1ccc(NC(=O)CN2C(=O)NC(C)(c3ccccc3)C2=O)cc1Cl (stereo unspecified) | 9.0 | 4.3 | -0.1 | 1.2 | -3.4 | -87.7 | 1.4 | 2.3
CC(=O)NC(C)c1cc(F)c2cccnc2c1O (stereo unspecified) | 0.2 | 8.7 | . | -2.2 | 3.9 | 2.2 | . | .
CCCCC1=NN(C(=O)c2ccncc2)C(O)(C(F)(F)F)C1 (stereo unspecified) | 4.6 | 2.3 | 2.6 | 3.9 | -1.6 | -3.5 | . | .
COc1ccc(C2NC(=O)CCC2[N+](=O)[O-])c(OC)c1OC (stereo unspecified) | -0.7 | 9.0 | 2.0 | -2.6 | -1.7 | 3.9 | . | .
CCCCn1c(SCC(=O)NCc2ccco2)nc2c(sc3ccccc32)c1=O | -11.7 | -21.1 | -17.9 | -2.4 | -21.2 | 22.4* | 24.0* | -2.0
CC(=O)N1c2c(cc(Br)cc2S(=O)(=O)N2CCN(c3ccccc3F)CC2)CC1C (stereo unspecified) | 1.8 | 8.3 | -3.0 | 1.2 | 0.3 | 2.3 | . | .
COc1cnc(-c2ccccn2)nc1Oc1ccc(F)cc1F | -2.1 | -2.9 | -1.9 | 4.0 | -2.5 | 21.1* | 22.9* | -2.0
COc1ccc(CNc2ccc(N3CCOCC3)cc2)cc1 | -0.8 | 5.8 | -4.1 | 3.8 | 0.8 | -2.4 | . | .
N#CCC(=O)N/N=C/c1ccc(N2N=C(c3ccccc3)CC2c2ccccc2)cc1 (stereo unspecified) | -17.7 | -20.8 | 12.8 | 7.7 | -11.0 | 24.7* | 17.4* | -0.1
CCN(CC)S(=O)(=O)c1cccc(C(=O)N/N=C/c2ccc(O)c(O)c2O)c1 | -12.4 | -9.0 | 11.3 | 2.9 | 11.2 | 20.1* | 32.9* | -5.9
S=C1CCC(c2ccc(Br)cc2)=NN1c1ccccc1 | -4.0 | -3.1 | 0.5 | -0.2 | -15.3 | 12.2 | . | .
Cc1cccc(NC(=S)NCc2ccc3c(c2)cc(C)n3C)c1C | -0.5 | 1.7 | 1.5 | 3.4 | -1.6 | 17.9* | 3.0 | -0.8
Cc1ccccc1CCN(C(=O)Cn1nnc2ccccc21)C(C(=O)NCC1CCCO1)c1nc2ccccc2n1C (stereo unspecified) | -4.9 | -3.7 | 2.1 | 1.2 | -5.7 | 18.2* | 35.9* | -3.2
c1ccc(-c2nc3cc4ccccc4cc3[nH]2)nc1 | -6.2 | -5.9 | 2.5 | 1.7 | -1.4 | 30.1* | 19.6* | 3.6
O=S(=O)(Nc1ccc(F)cc1)N1CCOCC1 | 0.7 | 1.2 | 2.7 | 0.4 | -7.4 | 10.1 | . | .
CC1(C)Cc2c(sc(NC(=O)C(=O)N3CCCC3)c2C#N)CO1 | -1.4 | 3.3 | 1.6 | -1.0 | 4.9 | 1.0 | . | .
Nc1nc(SCCO)[nH]c(=O)c1NC(=O)c1ccco1 | 1.0 | 4.9 | . | 3.0 | -12.1 | -5.4 | . | .
C#CCn1c(=NC(=O)c2ccc(S(=O)(=O)N3CCc4ccccc4C3)cc2)sc2cc(S(N)(=O)=O)ccc21 | -19.4 | -42.5 | -30.7 | -1.4 | -46.0 | 25.8* | 27.5* | -3.6

Screening data (PubChem)
